Measured values published in PubChem BioAssay (NCI).
The panel holds about 83,000 compounds, 20% with a hit somewhere; the sample as a whole holds those more often.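 A percent growth of 40 corresponds to 60% growth inhibition; 0 means no net growth; -100 means all cells died. Active threshold: below 10.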 A number with no mark means an inactive call. Active and inactive are the calls of the source.

How the values were obtained:
Test in all cases: NCI-60 one-dose screen, 48 h (100 = growth as untreated, 0 = no growth, -100 = all killed)
Settings in all cases: 10 µM unless noted
SK-MEL-2 melanoma = tested on: SK-MEL-2 melanoma
EKVX NSCLC = tested on: EKVX NSCLC
SN12C renal = tested on: SN12C renal
UO-31 renal = tested on: UO-31 renal
TK-10 renal = tested on: TK-10 renal
ACHN renal = tested on: ACHN renal
CAKI-1 renal = tested on: CAKI-1 renal
A498 renal = tested on: A498 renal
CCRF-CEM leukemia = tested on: CCRF-CEM leukemia
MOLT-4 leukemia = tested on: MOLT-4 leukemia
SR leukemia = tested on: SR leukemia
RPMI-8226 leukemia = tested on: RPMI-8226 leukemia
OVCAR-8 ovarian = tested on: OVCAR-8 ovarian
OVCAR-5 ovarian = tested on: OVCAR-5 ovarian
OVCAR-4 ovarian = tested on: OVCAR-4 ovarian
SK-OV-3 ovarian = tested on: SK-OV-3 ovarian
IGROV1 ovarian = tested on: IGROV1 ovarian
OVCAR-3 ovarian = tested on: OVCAR-3 ovarian
HS 578T breast = tested on: HS 578T breast
NCI/ADR-RES ovarian = tested on: NCI/ADR-RES ovarian

SMILES	growth (SK-MEL-2 melanoma)	growth (EKVX NSCLC) [%]	growth (SN12C renal)	growth (UO-31 renal)	growth (TK-10 renal)	growth (ACHN renal)	growth (CAKI-1 renal)	growth (A498 renal)	growth (CCRF-CEM leukemia)	growth (MOLT-4 leukemia)	growth (SR leukemia)	growth (RPMI-8226 leukemia)	growth (OVCAR-8 ovarian)	growth (OVCAR-5 ovarian) [%]	growth (OVCAR-4 ovarian)	growth (SK-OV-3 ovarian)	growth (IGROV1 ovarian)	growth (OVCAR-3 ovarian)	growth (HS 578T breast)	growth (NCI/ADR-RES ovarian)
Cc1ccsc1C(=O)CC(=O)C(F)(F)C(F)(F)C(F)(F)F	115%	93	96.7%	86.5%	126%	102%	92%	116%	95.7%	110%	108%	101%	102%	97.4	98.6%	103%	114%	110%	110%	107%
O=C(/C=C/c1ccccc1Br)c1cccc(OCCCCOc2cccc(C(=O)/C=C/c3ccccc3Br)c2)c1	104%	102	96.6%	81.3%	117%	98.6%	91.9%	108%	88.5%	91.6%	31.8%	-11.7% (active)	102%	105	101%	104%	92.4%	108%	102%	102%
CC(C)(C)[Si](C)(C)OC1[C@@H](O[Si](C)(C)C(C)(C)C)[C@@H](CNC(=O)NC(=O)NC(=O)CI)O[C@H]1n1cnc2c(NC(=O)Nc3ccccc3)ncnc21 (stereo not given in full)	92.8%	56.5	84.1%	-89.2% (active)	46.6%	-22.7% (active)	47.8%	73.8%	-38.5% (active)	29.6%	2.35% (active)	35.2%	-9.33% (active)	67.3	42.9%	92.6%	-65.4% (active)	-63.5% (active)	67.4%	4.72% (active)
CCN(CC)C(=O)O/N=C(/C)c1ccccc1	102%	112	100%	101%	87.2%	112%	115%	103%	100%	109%	104%	105%	93.3%	103	80.7%	111%	126%	109%	123%	103%
CC(=O)c1ccc(N2C(=O)c3ccc(Oc4ccccc4)cc3C2=O)cc1	110%	94.1	98.4%	92.5%	105%	107%	101%	91.5%	134%	115%	119%	101%	114%	103	108%	108%	108%	107%	115%	105%
CC1OC(n2c3ccccc3c3c4c(c5c6ccccc6[nH]c5c32)C(=O)N(CCN[C@H]2CCC[C@@H]2N)C4=O)CC(O)C1O (stereo not given in full)	74.5%	45.9	17.9%	66.8%	52.8%	45.6%	85.7%	77.9%	27.1%	7.62% (active)	-1.11% (active)	4.77% (active)	27.7%	80.4	34.9%	40.7%	36.4%	52.7%	52.3%	88.2%
COc1cc(C2CC(c3ccc(C)cc3)=NN2C=O)ccc1Oc1ccnc2cc(Cl)ccc12 (stereo not given)	6.3% (active)	79.2	75.7%	95.3%	54.5%	48.3%	69.7%	53.3%	82.8%	80.3%	96.6%	87.8%	60.3%	98	95.8%	-15.4% (active)	77.2%	39.5%	7.47% (active)	65.8%
COc1ccc(/C(C)=N/NC(=O)CSc2nc3ccccc3c(=O)n2CCc2ccc(S(N)(=O)=O)cc2)cc1	6.04% (active)	87.3	27.7%	32.4%	-39.8% (active)	34.7%	28.9%	5.05% (active)	33.9%	43%	40.2%	5.61% (active)	-12.9% (active)	55	-54.1% (active)	-31.8% (active)	19.1%	16.6%	29.5%	79.4%
O=C(CCl)N1c2ccccc2Oc2ccc3ccccc3c21	20.2%	59.1	-57.6% (active)	-92.1% (active)	-9.22% (active)	-95.9% (active)	-45.6% (active)	110%	0.604% (active)	-4.23% (active)	9.32% (active)	-24.7% (active)	-35.5% (active)	22.4	20.7%	30.7%	-70.2% (active)	-95.1% (active)	-12.6% (active)	-11.9% (active)
CS(=O)(=O)c1ccc(C(=O)N/N=C/c2cccc3ccccc23)cc1	47.7%	87.4	87.4%	78.5%	85.1%	98.5%	67.2%	69.1%	77.6%	46.8%	32.5%	87.7%	83.9%	109	113%	78.1%	63.3%	67.8%	85.1%	73.5%
Nc1c(C(=O)Nc2cccc(Cl)c2)sc2nc3c(cc12)C(=O)CCC3	69.7%	58.2	54.4%	57.1%	65%	54.2%	40.3%	49.3%	13.5%	57.1%	39.1%	51.8%	75.3%	58.3	60.4%	35.2%	52.4%	10.3%	4.53% (active)	17.7%
O=C1/C(=C/c2cc(F)cc(F)c2)Cc2cc(F)cc(F)c21	93.7%	88	106%	70.9%	102%	92.7%	77.6%	90.2%	110%	87.3%	62.8%	94.1%	111%	96.6	110%	111%	93.2%	94.9%	90.5%	98.2%
CCN(CC)CC(=O)Nc1c(C)cc(C(=O)NN)cc1C	117%	102	98.3%	84.7%	102%	107%	95.8%	99.7%	114%	85.2%	88.7%	120%	107%	103	99.4%	98.7%	88.9%	100%	91.1%	98.5%
CCN1C(=O)/C(=C/N2N=C(c3ccc(Cl)cc3)CC2c2ccc(OC)cc2)SC1=S (stereo not given)	84.4%	93.6	86.2%	71.1%	102%	94.1%	91.6%	64.4%	100%	73.4%	84.2%	101%	93.1%	101	84.4%	87.4%	84.3%	104%	95.2%	96.8%
COc1ccc(C(=O)O)cc1.[Ag]	94.6%	108	103%	91.2%	106%	103%	87.2%	96.5%	25.4%	-52.5% (active)	60.1%	103%	105%	104	117%	114%	110%	99.7%	96.1%	99.5%
COc1cc(/C=C/c2cc(/C=C/c3ccc(O)c(OC)c3)n(C(=O)c3ccccc3Br)n2)ccc1O	-0.325% (active)	30.6	14.2%	23.9%	65%	25.1%	-34.8% (active)	56.4%	3.52% (active)	-6.53% (active)	-4.77% (active)	14.3%	27.7%	84.5	49.8%	16.6%	25%	12.6%	3.59% (active)	28.1%
